Here are results for 15 molecules from ChEMBL document CHEMBL1961873, “Compounds: GSK PKIS; Assays: Nanosyn kinase panel” (2012).

Where “and” joins values, the source holds several entries; their conditions need not be identical. Identical values can stand only once.

The target of assay [1] is Dual specificity protein kinase CLK3 (Homo sapiens) (UniProt P49761). To be noted: at 1 µM.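 Further: each value is the mean inhibition of CLK3.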
Assay [2] concerns the target Dual specificity tyrosine-phosphorylation-regulated kinase 1A (Homo sapiens) (UniProt Q13627). To be noted: at 0.1 µM.
Assay [3] shares this target. As to conditions: at 1 µM.
Assay [4] has as its target Dual specificity tyrosine-phosphorylation-regulated kinase 1B (Homo sapiens) (UniProt Q9Y463). As to conditions: at 0.1 µM.
For assay [5] the target is unchanged. To be noted: at 1 µM.
Assay [6] addresses T1, Dual specificity tyrosine-phosphorylation-regulated kinase 2 (Homo sapiens) (UniProt Q92630).
T1 sequence (whole entry): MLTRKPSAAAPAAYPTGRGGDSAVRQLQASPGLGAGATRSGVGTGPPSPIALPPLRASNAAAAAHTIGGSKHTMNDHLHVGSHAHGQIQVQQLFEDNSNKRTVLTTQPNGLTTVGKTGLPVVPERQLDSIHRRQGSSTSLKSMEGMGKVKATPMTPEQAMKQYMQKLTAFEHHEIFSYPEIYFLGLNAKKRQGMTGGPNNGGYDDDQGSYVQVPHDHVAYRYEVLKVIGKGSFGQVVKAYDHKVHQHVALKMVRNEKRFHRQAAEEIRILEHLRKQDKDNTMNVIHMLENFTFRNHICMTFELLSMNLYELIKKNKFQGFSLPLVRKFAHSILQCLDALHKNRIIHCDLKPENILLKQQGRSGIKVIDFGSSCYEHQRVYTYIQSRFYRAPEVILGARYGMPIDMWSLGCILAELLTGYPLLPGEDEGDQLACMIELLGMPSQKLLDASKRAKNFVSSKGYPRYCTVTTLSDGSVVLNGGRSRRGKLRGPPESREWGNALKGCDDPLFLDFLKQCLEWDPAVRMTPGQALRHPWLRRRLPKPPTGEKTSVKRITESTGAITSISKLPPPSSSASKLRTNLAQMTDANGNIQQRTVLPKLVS
As to conditions: at 0.1 µM.

Assay [7] deals with T1, Dual specificity tyrosine-phosphorylation-regulated kinase 2 (Homo sapiens). To be noted: at 1 µM.
Assay [8] concerns the target Glycogen synthase kinase-3 alpha (Homo sapiens) (UniProt P49840). To be noted: at 0.1 µM.
Assay [9] has the same target. As to conditions: at 1 µM.
Assay [10] deals with Glycogen synthase kinase-3 beta (Homo sapiens) (UniProt P49841). To be noted: at 0.1 µM.
Sequence of Glycogen synthase kinase-3 beta (Homo sapiens) (P49841 whole entry, looked up): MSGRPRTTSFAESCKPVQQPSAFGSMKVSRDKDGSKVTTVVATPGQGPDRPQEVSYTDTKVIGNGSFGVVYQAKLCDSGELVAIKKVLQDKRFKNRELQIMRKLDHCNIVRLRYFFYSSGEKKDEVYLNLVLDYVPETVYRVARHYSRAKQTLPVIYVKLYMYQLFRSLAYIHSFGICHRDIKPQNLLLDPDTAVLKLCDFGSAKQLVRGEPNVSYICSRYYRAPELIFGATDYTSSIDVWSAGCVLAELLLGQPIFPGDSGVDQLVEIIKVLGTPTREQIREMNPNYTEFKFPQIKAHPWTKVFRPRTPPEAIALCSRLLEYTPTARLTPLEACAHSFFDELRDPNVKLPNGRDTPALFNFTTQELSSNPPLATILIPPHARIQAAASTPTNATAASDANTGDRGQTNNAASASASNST

Sequence of Dual specificity protein kinase CLK3 (Homo sapiens) (P49761 whole entry, looked up): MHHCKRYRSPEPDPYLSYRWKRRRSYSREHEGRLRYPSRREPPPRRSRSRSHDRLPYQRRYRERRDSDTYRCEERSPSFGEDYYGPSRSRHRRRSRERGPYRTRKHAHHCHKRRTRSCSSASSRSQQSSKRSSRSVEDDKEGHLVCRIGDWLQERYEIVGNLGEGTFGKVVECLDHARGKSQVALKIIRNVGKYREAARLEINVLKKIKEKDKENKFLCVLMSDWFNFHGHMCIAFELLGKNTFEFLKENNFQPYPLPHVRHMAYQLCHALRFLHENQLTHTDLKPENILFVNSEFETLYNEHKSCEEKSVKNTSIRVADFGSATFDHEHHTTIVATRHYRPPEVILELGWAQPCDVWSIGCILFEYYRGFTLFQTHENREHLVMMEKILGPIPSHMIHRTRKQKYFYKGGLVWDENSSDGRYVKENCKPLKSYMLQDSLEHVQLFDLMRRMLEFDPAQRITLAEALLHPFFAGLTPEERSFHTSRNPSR
Sequence of Dual specificity tyrosine-phosphorylation-regulated kinase 1B (Homo sapiens) (Q9Y463 whole entry, looked up): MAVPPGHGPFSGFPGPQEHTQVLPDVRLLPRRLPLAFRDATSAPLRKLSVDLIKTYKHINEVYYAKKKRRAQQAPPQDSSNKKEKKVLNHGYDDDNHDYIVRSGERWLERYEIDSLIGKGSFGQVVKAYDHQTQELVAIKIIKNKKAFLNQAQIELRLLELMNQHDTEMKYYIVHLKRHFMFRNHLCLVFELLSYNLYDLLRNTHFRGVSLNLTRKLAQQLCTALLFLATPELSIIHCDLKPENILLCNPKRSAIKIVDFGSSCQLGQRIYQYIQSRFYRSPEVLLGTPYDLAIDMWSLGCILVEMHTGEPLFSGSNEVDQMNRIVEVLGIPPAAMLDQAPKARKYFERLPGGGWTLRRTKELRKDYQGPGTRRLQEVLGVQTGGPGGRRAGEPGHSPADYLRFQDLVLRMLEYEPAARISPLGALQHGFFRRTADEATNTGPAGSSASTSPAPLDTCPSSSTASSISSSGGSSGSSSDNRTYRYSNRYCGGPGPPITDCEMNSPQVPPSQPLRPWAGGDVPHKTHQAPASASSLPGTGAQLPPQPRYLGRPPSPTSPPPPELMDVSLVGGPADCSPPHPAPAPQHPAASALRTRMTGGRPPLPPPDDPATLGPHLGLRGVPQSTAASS
Sequence of Glycogen synthase kinase-3 alpha (Homo sapiens) (P49840 2-483 limits assumed): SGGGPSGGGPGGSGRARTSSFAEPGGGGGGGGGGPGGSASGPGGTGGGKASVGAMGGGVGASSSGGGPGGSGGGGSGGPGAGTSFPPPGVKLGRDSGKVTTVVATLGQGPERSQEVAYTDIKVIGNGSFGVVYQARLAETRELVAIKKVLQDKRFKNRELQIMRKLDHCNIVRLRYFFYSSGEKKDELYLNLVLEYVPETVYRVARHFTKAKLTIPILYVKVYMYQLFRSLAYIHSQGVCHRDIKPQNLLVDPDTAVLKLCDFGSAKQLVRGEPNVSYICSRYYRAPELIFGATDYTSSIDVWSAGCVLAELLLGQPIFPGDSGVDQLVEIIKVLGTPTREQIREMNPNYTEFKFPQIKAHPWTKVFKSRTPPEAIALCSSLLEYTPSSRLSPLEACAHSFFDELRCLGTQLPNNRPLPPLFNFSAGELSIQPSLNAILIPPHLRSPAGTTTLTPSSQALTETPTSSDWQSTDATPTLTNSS

`CN1CCC(n2cnc(-c3ccc(F)cc3)c2-c2ccnc(NCCO)n2)CC1`: the inhibition – broadly, the drop in the measured response relative to a control, in per cent – in [1] was 3.15%; in assay [2], 3.36%; in assay [3], 3.78%; in assay [4] it was -0.1%; in assay [5], 1.43%; in [6] it was 2.57%. For the same molecule, the inhibition amounted to 3.9% in assay [7], 3.17% in assay [8], 5.09% in assay [9] and 3.17% in assay [10].

For the molecule `c1ccc(-c2n[nH]cc2-c2ccnc(-c3ccc(OCCn4ccnc4)cc3)c2)nc1`, the inhibition was 0.82% in assay [1]; 3.79% in assay [2]; 5.07% in assay [3]; 0.31% in [4]; 0.62% in assay [5]; -0.06% in [6]. The inhibition worked out at 0.1% in assay [7], 1.15% in assay [8], 3.28% in assay [9] and 1.16% in assay [10].

As to `CNC(=O)c1cncc(/C=C/c2ccccc2C)c1`, the inhibition in assay [1] was found to be 2.09%; in assay [2], 1.38%; in [3], 1.83%; in [4], 0.2%; in assay [5], 0.92%; in [6], 1.99%. Further, the inhibition in assay [7] turned out to be 3.1%; in assay [8] it was 5.39%; in assay [9] it was 12.3%; in [10], 5.07%.

For the molecule `Nc1ncnc2occ(-c3ccc(NC(=O)Nc4cc(C(F)(F)F)ccc4F)cc3)c12`, the inhibition was 2.26% and 0.21% in assay [1]; 1.15% and 1.58% in assay [2]; 4.22% and 0.86% in [3]; 1.3% and 0.83% in [4]; 2.57% and 1.79% in [5]; 2.49% and -1.01% in [6]. For the same molecule, the inhibition in [7] was 3.45% and -1.47%; in assay [8] it was 7.6% and 1.13%; in assay [9], 17.5% and 6.32%; in [10], 7.23% and 1.21%.

On to `COc1ccc(-c2nn3ncccc3c2-c2ccnc(Nc3ccc(F)c(F)c3)n2)cc1`, for which the inhibition is 3.23% in assay [1]; 2.77% in [2]; 4.84% in assay [3]; -0.82% in [4]; 1.01% in assay [5]; 2.83% in assay [6]. Moreover, the inhibition in assay [7] was 3.6%; in assay [8], 3.2%; in assay [9], 4.32%; in [10], 3.16%.

Regarding `COC(=O)Nc1nc2cc(Oc3ccc(NC(=O)Nc4ccccc4)cc3)ccc2[nH]1`, the inhibition is 2% in assay [1]; 0.64% in [2]; 2.92% in assay [3]; -0.93% in [4]; 1.92% in assay [5]; 0.59% in assay [6]. The inhibition is 0.89% in assay [7], 4.23% in assay [8], 8.26% in assay [9] and 3.5% in assay [10].

As for `COc1cc2c(cc1Nc1nc(Nc3cccc(F)c3C(N)=O)c3cc[nH]c3n1)N(C(=O)CN1CCN(C(C)C)CC1)CC2`, the inhibition was 1.39% in assay [1]; 1.82% in assay [2]; 10.2% in assay [3]; 3.8% in assay [4]; 9.06% in assay [5]; 2.66% in assay [6]. Moreover, the inhibition in [7] came to 5.93%; in [8], 1.62%; in [9], 2.06%; in assay [10], 0.46%.

On to `COc1cc(N2CCN(C(C)C)CC2)ccc1Nc1nc(Nc2cccc3ncccc23)c2cc[nH]c2n1`, for which the inhibition was 1.89% in [1]; 0.19% in assay [2]; 5.87% in [3]; 1.41% in [4]; 7.46% in [5]; -1.54% in assay [6]. In addition, the inhibition in assay [7] was -1.74%; in [8], 0.06%; in assay [9] it was 3.49%; in [10], 0.31%.

As to `O=C(O[C@H]1CN[C@H](C#Cc2cc3ncnc(Nc4ccc5c(ccn5Cc5cc(F)ccc5F)c4)c3s2)C1)N1CCOCC1`, the inhibition in assay [1] was 1.89%; in assay [2], 2.29%; in assay [3], 4.73%; in [4] it was 0.4%; in assay [5], -1.92%; in [6] it was 3.27%. The inhibition was 2.77% in [7], 3.38% in assay [8], 6.08% in assay [9] and 1.76% in assay [10].

For the molecule `CS(=O)(=O)CCNCc1ccoc1-c1ccc2ncnc(Nc3ccc(OCc4ccccc4)cc3)c2c1`, the inhibition in [1] was -0.94%; in [2] it was 1.18%; in assay [3], 2.26%; in assay [4] it was -1.48%; in [5], -0.06%; in assay [6], 0.79%. Also, the inhibition in assay [7] is -1.66%; in [8], 4.65%; in [9] it was 5.47%; in assay [10], 2.8%.

In the case of `CC1=C(C(=O)Nc2ccc3[nH]nc(C)c3c2)C(c2ccc(C(F)(F)F)cc2)CC(=O)N1` (stereo not given), the inhibition in [1] is 14.1%; in assay [2], 2.93%; in assay [3] it was 7.46%; in assay [4], 1.73%; in [5] it was 4.23%; in assay [6], 2.28%. For the same molecule, the inhibition in [7] is 3.97%; in [8] it was 6.5%; in assay [9] it was 10.8%; in [10], 6.08%.

Turning to `O=C1Nc2ccccc2/C1=C1\CCc2cc(O)ccc21`, the inhibition in assay [1] was found to be 3.11%; in assay [2], 7.28%; in assay [3] it was 34%; in assay [4] it was 2.1%; in assay [5], 17.7%; in [6] it was 5.9%. For the same molecule, the inhibition came to 24.7% in [7], 3.11% in assay [8], 10.5% in [9] and 1.77% in [10].

As for `COC(=O)Nc1nc2ccc(Oc3ccc(NC(=O)Nc4cc(C(F)(F)F)ccc4F)cc3)cc2s1`, the inhibition in [1] is 0.05%; in [2], 0.96%; in assay [3], 2.5%; in assay [4] it was 1.09%; in assay [5], 2.02%; in assay [6], -0.29%. The inhibition in [7] was 0.21%; in assay [8] it was 0.71%; in assay [9], 4.01%; in assay [10], -0.46%.

Turning to `CCOc1ccc2c(-c3ccnc(Nc4cc(OC)cc(C(F)(F)F)c4)n3)cnn2n1`, the inhibition came to 21.8% in assay [1]; 5.33% in assay [2]; 21.6% in assay [3]; 8.29% in [4]; 38.8% in assay [5]; 1.12% in assay [6]. In addition, the inhibition amounted to 5.62% in [7], 9.42% in assay [8], 30.3% in assay [9] and 9.12% in assay [10].

`CS(=O)(=O)Nc1ccc(-c2ccc3c(NC(=O)C4CC4)n[nH]c3c2)cc1`: the inhibition is 4.08% in [1]; 1.29% in assay [2]; 6.04% in assay [3]; -0.26% in assay [4]; 2.94% in assay [5]; 2.37% in assay [6]. For the same molecule, the inhibition in [7] worked out at 2.73%; in assay [8] it was 2.08%; in assay [9] it was 7.33%; in assay [10], 1.51%.
